Bioassay records (PubChem BioAssay)
Only some compounds are listed: those with a hit (about 3.3% of all), similar ones and a draw of the others.
Cl transport mod: modulators of human KCC2 chloride dependent transport; Q9H2X9; KCC2 cells, thallium flux FluoZin-2 fluorescence; B-score of Tl+ flux slope (higher = more flux/activation; lower = inhibition) at 10 µM; 190,000 compounds, 2.2% hits;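 active = thallium flux slope and its plate-corrected score both differing from the plate sample mean at a set confidence after two filtering rounds, in either direction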;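 also: slope of fluorescence scaled to starting intensity during 10 to 20 s after thallium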
Calb FLC: C. albicans growth modulation with fluconazole. C. albicans CaCi-2 (fluconazole-resistant clinical isolate) + fluconazole, Alamar Blue growth, 48 h. growth inhibition, % (test concentration not listed). 300,000 compounds, 0.57% hits. AID 1979;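 active = growth inhibition above about 58% in most replicates, limit read from the data, passing the limit was not always enough; inconclusive = exactly half the replicates above a set limit; inactive = most replicates below a set limit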;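 also: all wells also contain fluconazole at 8 µg/ml as a sub-toxic cotreatment; 0% = median of DMSO wells and 100% = median of geldanamycin control wells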
PHOSPHO1 inh: blocks human PHOSPHO1 phosphatase activity | Q8TCT1 | recombinant PHOSPHO1, absorbance phosphatase assay | inhibition, % at 13.3 µM | 290,000 compounds, 1.1% hits | AID 1565; in the data active = inhibition above about 60%
Target sequence (Q8TCT1 whole entry, looked up): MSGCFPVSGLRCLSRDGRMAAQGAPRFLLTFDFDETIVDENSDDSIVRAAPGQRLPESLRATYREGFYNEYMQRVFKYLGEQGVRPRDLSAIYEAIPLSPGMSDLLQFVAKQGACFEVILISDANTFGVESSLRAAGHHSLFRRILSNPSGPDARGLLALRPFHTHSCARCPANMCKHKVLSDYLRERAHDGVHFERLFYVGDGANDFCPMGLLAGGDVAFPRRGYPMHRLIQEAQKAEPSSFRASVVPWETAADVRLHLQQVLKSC
Efflux pump mplx: blocks antifungal efflux pumps in multiplex yeast assay; S. cerevisiae Candida pump triplex, Nile Red efflux; inhibition, % at 10 µM; 330,000 compounds, 0.44% hits; AID 485275;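 active = plate passing quality check with inhibition over a set limit, or well fluorescence over plate mean plus 4 SD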;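 also: Nile Red retained in pooled yeast measured as flow cytometry median fluorescence; 0% = buffer negative control and 100% = Enniatin B positive control; higher means more Nile Red kept so more efflux inhibition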
Cardio protect: myocardial damage modulation in H9c2 cells | H9c2 cardiomyocytes, H2O2 injury protection, ATPLite, 2 h | protection from H2O2 cell death, % at 20 µM | 360,000 compounds, 0.63% hits | AID 588492;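 active = compounds giving at least 50% protection of heart cells from peroxide-induced death in the single-dose screen, raw or plate-pattern-corrected value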;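 also: 0% = DMSO wells with peroxide and 100% = DMSO wells without peroxide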
KCC2 sec1: KCC2 (human) modulation, secondary assay; HEK293-KCC2, thallium flux, FluoZin2 fluorescence; active compounds read high; 3,700 compounds, 15% hits; normalised thallium flux (F/F0 slope) at 10 µM; shares compounds with Cl transport mod; AID 1713;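 active = thallium flux slope above the same plate's solvent-only control mean plus 3 SD; inconclusive = the two replicate wells disagree; inactive = no significant difference from solvent-only control wells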
KCC2 bumet counter: thallium flux persisting under bumetanide in KCC2 cells, counter-screen secondary assay. 3,700 compounds, 49% hits. shares compounds with Cl transport mod. HEK293-KCC2 + bumetanide/ouabain, thallium flux FluoZin2; active compounds read high. normalized thallium flux at 10 µM. AID 1714;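 active = thallium entry rate above the same plate's blocked-transporter control wells by more than 3 SD; inconclusive = the two repeat wells disagree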;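 also: raw slope of fluorescence over initial fluorescence between 10 and 20 s after thallium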
KCC2 sec2: confirmation of human KCC2 transport modulators; AID 1715; normalized thallium flux at 10 µM; 3,700 compounds, 23% hits; HEK293-KCC2, thallium flux FluoZin2 fluorescence; actives lie on both sides; F/F0 rise rate, 10–20 s post-thallium; shares compounds with Cl transport mod;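 active = thallium flux slope more than 3 SD above or below the plate's solvent-only control mean, mostly below; inconclusive = the two repeat wells disagreed; inactive = no significant shift from solvent-only controls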;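 also: raw slope with 0.1% DMSO as baseline and bumetanide as block control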
HEK293 Tl flux: counter-screen for KCC2 modulators: effect in parental HEK293 cells. shares compounds with Cl transport mod. thallium flux FluoZin2, ouabain; baseline-ratio fluorescence slope, 10–20 s after thallium. thallium flux rate (normalised fluorescence) at 10 µM. 3,700 compounds, 46% hits. AID 1716;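 active = thallium flux rate significantly above the same plate's solvent-only control wells, beyond their mean plus 3 SD; inconclusive = the two replicate wells gave conflicting results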
KCC2 ouabain: confirmation of human KCC2 modulators with ouabain; shares compounds with Cl transport mod; HEK293-KCC2, thallium flux FluoZin2 fluorescence; bidirectional: low = inhibitor, high = activator; raw Tl+ flux slope (below DMSO = inhibition, above = activation) at 10 µM; 3,700 compounds, 48% hits; AID 1717;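 active = thallium flux slope beyond 3 SD from same-plate DMSO control mean in most replicates, usually higher, sometimes lower; inconclusive = repeat tests gave conflicting results; inactive = no significant difference from controls in most replicates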;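 also: slope of initial-normalized fluorescence between seconds 10 and 20 after thallium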
HEK counter2: parental HEK flux effect, counter-screen 2; shares compounds with Cl transport mod; HEK293 parental, thallium flux FluoZin-2 fluorescence slope; thallium flux slope at 10 µM; 3,700 compounds, 33% hits; AID 1718;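 active = thallium flux slope above the same plate's solvent-control mean plus 3 SD in both duplicate wells; inconclusive = duplicate wells that disagreed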;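 also: run without ouabain in cells lacking the KCC2 cotransporter; slope of fluorescence scaled to its starting value between 10 and 20 s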
Starred values were filed as active, the others as inactive; u = inconclusive; x = no result given.

SMILES	Cl transport mod	Calb FLC	PHOSPHO1 inh	Efflux pump mplx	Cardio protect	KCC2 sec1	KCC2 bumet counter	KCC2 sec2	HEK293 Tl flux	KCC2 ouabain	HEK counter2
O=C(N/N=C/C1CC=CCC1)c1cc2ccccc2cc1O (centres undefined)	4.44*	53.5	-5.1	-0.2	34.7	u	0.0285*	0.0358	0.0154*	u	0.0121*
Cc1ccc(S(=O)(=O)N2CCC(C(=O)Nc3nnc(-c4ccco4)s3)CC2)cc1	0.00215	-6.7	-16.2	0.0	-2.3	x	x	x	x	x	x
c1ccc(OCc2nn3c(C4CCCCC4)nnc3s2)cc1	-3.65*	-0.3	51.2	0.1	-5.2	0.0142	0.00351	0.0244*	u	0.0126*	0.0093
COc1ccc(C2/C=C\CN(CC3CC3)CC(=O)N2Cc2ccc(F)cc2)cc1 (centres undefined)	-3.44*	-10.7	17.7	x	-4.3	0.00699	0.0063	0.0314	0.00733	0.0169*	0.0106
CN1c2ccccc2C(C)(C)[C@]12C=Cc1cc(O)ccc1O2	-3.39*	4.6	1.0	0.1	-22.4	0.00752	u	0.033	0.00698	0.0159*	0.0108
O=C(COC(=O)CNC(=O)C1CCCCC1)Nc1ccccc1OC(F)F	x	x	x	-0.1	-6.4	x	x	x	x	x	x
Cc1c(N=C2Nc3cccc4cccc2c34)c(=O)n(-c2ccccc2)n1C	-2.9*	-0.3	16.8	-0.1	3.8	u	0.0051	0.0258*	0.00843	0.0162*	0.00978
CCSC1=C(C#N)C2(CCCCC2)C(C#N)=C(N)N1	-4.08*	-7.3	1.5	-0.1	-18.5	0.00741	0.00541	0.0304	u	0.0194	0.00929
COC(=O)[C@H](CC(C)C)NC(=O)NCc1ccc(Cl)cc1	-0.903	-6.0	20.0	0.0	-6.0	x	x	x	x	x	x
COc1cccc(CN(C)C(=O)c2cc(COc3ccc4ncccc4c3)on2)c1	x	-7.9	61.1*	-0.3	-25.8	0.00709	0.00356	0.0249*	u	0.0142*	0.00985
COc1cccc(-c2cc(NC=O)c3ncc(-c4cccc(C(=O)N(C)C)c4)n3c2)c1	x	x	x	x	31.6	x	x	x	x	x	x
O=C(NCCc1cn2ccccc2n1)c1cc(COc2ccc3ncccc3c2)on1	x	-5.9	35.4	-0.1	-20.1	0.00762	0.00642	0.03	0.00743	u	0.00971
CC(C)NC[C@H](O)c1ccc(O)c(O)c1	x	x	x	0.0	-4.1	x	x	x	x	x	x
S=C(NC1CC1)N1CCN(C(=S)NC2CC2)CC1	x	1.0	35.2	0.1	7.8	x	x	x	x	x	x
NC(=S)NN=Cc1c[nH]c2nccnc12	x	x	x	x	-1.6	x	x	x	x	x	x
CCc1ccc(NC(=O)CN(c2ccc(OC)cc2)S(=O)(=O)c2c(C)nn(C)c2C)cc1	x	-25.6	-4.3	0.0	1.9	x	x	x	x	x	x
CCCC(=O)Nc1nc2ccc3nc(C)sc3c2s1	x	0.5	-93.6	0.0	7.3	x	x	x	x	x	x
CS(=O)(=O)N(CC(O)CON=C1c2ccccc2-c2ccccc21)c1ccc(F)cc1 (centres undefined)	x	-5.1	-31.3	0.1	18.7	0.00604	0.00459	0.031	u	0.0192	0.01
O=c1c2cccnc2[nH]c(=S)n1CCC1=CCCCC1	67.9*	35.5	2.3	0.0	5.6	0.0413*	0.16*	0.0507*	0.0745*	0.0853*	0.0471*
Cn1nc(C(=O)OCC(=O)N2CCc3ccccc32)c2ccccc2c1=O	x	-6.3	-36.8	-0.1	4.7	x	x	x	x	x	x
O=C(O)c1ccccc1C(=O)NCc1ccc(F)cc1	-1.42	-8.3	7.8	1.2	7.1	x	x	x	x	x	x
COCCNC(=O)c1cc(Br)ccc1Cl	-4.51*	-4.7	7.3	0.0	-0.2	0.0109	0.0354*	0.0325	0.0191*	0.0284	u
COc1cccc(-n2nc(C(=O)N3CC(C)CC(C)C3)c3ccccc3c2=O)c1 (centres undefined)	4.37*	-6.9	0.5	0.1	4.8	0.00717	0.00419	0.0316	0.00719	0.0193	0.0101
N#CCSc1nnc(COc2cccc3ccccc23)n1-c1cccc(Cl)c1	7.57*	-4.3	-2.2	-0.1	2.0	0.00719	u	0.0299	0.00812	0.0202	0.011
O=C(NNC(=S)Nc1ccc(Br)cc1)c1ccc(N2CCOCC2)c([N+](=O)[O-])c1	-3.83*	13.5	-10.7	-0.5	1.6	0.00931	0.00618	0.0306	u	0.0158*	0.0106
SMILES	Cl transport mod	Calb FLC	PHOSPHO1 inh	Efflux pump mplx	Cardio protect	KCC2 sec1	KCC2 bumet counter	KCC2 sec2	HEK293 Tl flux	KCC2 ouabain	HEK counter2
Cc1cc(C(=O)Nc2ccc(N3CCCCC3)cc2)no1	-0.687	-26.1	32.7	0.1	-11.5	x	x	x	x	x	x
CCN(Cc1ccccc1)S(=O)(=O)c1ccc(C(=O)Nc2nnc(C3CC3)o2)cc1	3.62*	0.3	34.8	-0.1	45.1	0.0117	0.019*	0.0338	u	u	0.0118
Cc1cc(C(=O)CSc2nnc(N)s2)c(C)n1Cc1ccco1	0.772	-44.0	-10.2	-0.1	-1.7	x	x	x	x	x	x
Cc1ccc(C(=O)N/N=C/c2ccc([N+](=O)[O-])s2)cc1	6.61*	-3.6	25.8	0.1	-4.7	0.00773	0.0153*	0.029	0.0157*	u	u
Nc1nc(SCC(=O)Nc2ccc(Cl)cn2)n[nH]1	12.7*	-15.7	47.6	0.1	0.2	0.0107	0.00613	0.0312	0.0085	0.0184	0.0107
COCCN(Cc1ccccc1)C(=O)Cc1ccc(OC)c(S(=O)(=O)N2CCOCC2)c1	x	-6.8	x	0.0	-1.4	x	x	x	x	x	x
O=C(N/N=C/C1CC=CCC1)c1ccc(O)cc1O (centres undefined)	0.185	-4.8	-2.0	0.0	-0.9	x	x	x	x	x	x
Cc1noc(C)c1S(=O)(=O)N1CCC(C(=O)N2CCN(c3ccc(F)cc3)CC2)CC1	-4.88*	1.5	0.0	-0.1	x	0.00559	u	0.0255*	0.00696	u	0.0106
N#CC(=C(O)COC(=O)CCCNC(=O)c1ccc(Cl)cc1)c1nc2ccccc2[nH]1	x	x	x	x	-8.7	x	x	x	x	x	x
CCn1cc(C(=O)NCCCN(CC(C)C)CC(C)C)c(=O)c2cc(S(=O)(=O)N(C)C3CCCCC3)ccc21	x	-10.7	22.2	0.0	-7.9	x	x	x	x	x	x
Cc1cc2cc(CNC(=O)c3ccc(C)c([N+](=O)[O-])c3)ccc2[nH]1	-4.23*	0.9	-6.1	-0.1	0.5	0.00866	0.00634	0.0294	0.00763	u	0.0102
